# Measured values as given in PubChem BioAssay (EPA / NIEHS).
# Values joined by “and” are separate entries in the source; they are usually repeats but may differ in a detail not shown here. Equal entries are not always repeated. Active and inactive are the calls of the source. The calls were made as follows: active = hit-call score of the fitted dose curve at least 0.9, where 1 is the maximum; inactive = score below 0.9.
# Assay: ATG_MRE_CIS: Attagene CIS-FACTORIAL HepG2 Assay for human Metal Responsive Element (MRE) (AID 2282954)
# Conditions: HepG2 MRE cis-reporter transcription, Attagene multiplex; actives raise or lower the signal
# Protocol: ATG_CIS is a cell-based, multiplexed-readout assay that uses HepG2, a human liver cell line, with measurements taken at 24 hours after chemical dosing in a 24-well plate.ATG_MRE_CIS is one of 52 assay component(s) measured or calculated from the ATG_CIS assay. It is designed to make measurements of mRNA induction, a form of inducible reporter, as detected with fluorescence intensity signals by Reverse transcription polymerase chain reaction (RT-PCR) and Capillary electrophoresis technology.Data from the assay component ATG_MRE_CIS was analyzed into 1 assay endpoint. This assay endpoint, ATG_MRE_CIS, was analyzed with bidirectional fitting relative to DMSO as the negative control and baseline of activity. Using a type of inducible reporter, measures of mRNA for gain or loss-of-signal activity can be used to understand the reporter gene at the transcription factor-level as they relate to the gene MTF1. Furthermore, this assay endpoint can be referred to as a primary readout, because this assay has produced multiple assay endpoints where this one serves a reporter gene function. To generalize the intended target to other relatable targets, this assay endpoint is annotated to the dna binding intended target family, where the subfamily is zinc finger.
# Human liver HepG2 cells are transiently transfected with multiple reporter transcription units (MRTUs) in 6-well plates using FuGene 6 reagent (Roche; 3 ml FuGene/1 mg DNA). The MRTU constructs are regulated by a cis-regulating element (promoter). […] A major difference between the CIS and TRANS system is that in CIS activities of endogenous TFs are measured, whereas the TRANS assay evaluates changes in activities of exogenous, chimeric NR-Gal4 proteins. […] At the end of 24 hour incubation, total RNA was isolated using TriZol reagent (Invitrogen). The isolated RNA is then reverse-transcribed using oligo(dT) primer and Mo-MLV reverse transcriptase (Invitrogen) with DNAse I (Ambion) treatment for 30 min. The one-tenth of the produced cDNA was amplified by PCR using Taq DNA polymerase (Invitrogen) and two reporter sequence-specific primers. The PCR products were fluorescently labeled by primer extension with 6-arboxyfluorescein (6-FAM) 5'-labeled reporter sequence-specific primer (2 min at 95 C, 20 s at 68 C and 10 min at 72 C) and these products were digested with 5U of HpaI (New England Biolabs) for 2h at 37 C. The fragments were purified using Qiaquick PCR columns (Qiagen), analyzed on an ABI 3130xL genetic analyzer (Applied Biosystems) with peak positions identified by using a set of X-rhodamine (ROX)-labeled MapMarker1000 molecular weight standards (BioVentures). The raw capillary electrophoresis data was processed using Attagraph software (Attagene).
Structure (SMILES),outcome,AC50
Cc1ccc(N)cc1Cl,inactive,
CC(=O)c1cc(C(C)(C)C)cc2c1CCC2(C)C,,70.4 µM (active)
CCc1ccccc1N,inactive,
CCOP(=S)(OCC)SCSP(=S)(OCC)OCC,inactive,
CCN(CC)C(=O)Cl,inactive,
CC12CC1(C)C(=O)N(c1cc(Cl)cc(Cl)c1)C2=O (stereo not given),inactive,
CCNc1nc(NC(C)(C)C)nc(SC)n1,,118 µM (active)
COP(=S)(OC)Oc1ccc(S(=O)(=O)N(C)C)cc1,,69 µM (active)
CC(C)OC(=O)Nc1ccccc1,inactive,
CC(C#N)CCC#N (stereo not given),inactive,
O=C(NCO)NCO,inactive,
Cc1cc(Cl)ccc1O[C@H](C)C(=O)O,inactive,
O=C(Cc1ccccc1)c1ccccc1,inactive,
Nc1cccc2ccccc12,inactive,
OCc1ccco1,inactive,
O=C1C(Cl)=C(Cl)C(=O)c2ccccc21,inactive,
O=C/C=C/c1ccccc1,inactive,
Nc1ncc([N+](=O)[O-])s1,inactive,
CC1(C)CCC(Cc2ccc(Cl)cc2)C1(O)Cn1cncn1 (stereo not given),inactive,
Cl/C=C\C[N+]12CN3CN(CN(C3)C1)C2,inactive,

Structure (SMILES),outcome,AC50
CC(C)C1CCC(Cc2ccc(Cl)cc2)C1(O)Cn1cncn1 (stereo not given),,11 µM (active)
CC(=[OH+])/C=C(/C)[O-].CC(=[OH+])/C=C(/C)[O-].CC(=[OH+])/C=C(/C)[O-].[Al],inactive,
CCC1(c2ccc(N)cc2)CCC(=O)NC1=O (stereo not given),inactive,
CC(C)(C)c1cc(O)ccc1O,,120 µM (active)
BrCCBr,inactive,
COc1cc2c(cc1OC)[C@@]13CCN4CC5=CCO[C@H]6CC(=O)N2[C@H]1[C@H]6[C@H]5C[C@H]43,inactive,
ClC1=C(Cl)[C@]2(Cl)[C@@H]3[C@@H](Cl)[C@@H](Cl)C[C@@H]3[C@@]1(Cl)C2(Cl)Cl,inactive,
O=C(Cl)c1ccc(Cl)cc1,inactive,
C[C@H]1O[C@@H](O[C@H]2[C@@H](O)C[C@H](O[C@H]3[C@@H](O)C[C@H](O[C@H]4CC[C@@]5(C)[C@H](CC[C@@H]6[C@@H]5CC[C@]5(C)[C@@H](C7=CC(=O)OC7)CC[C@]65O)C4)O[C@@H]3C)O[C@@H]2C)C[C@H](O)[C@@H]1O,inactive,
CCOP(=S)(OCC)Oc1ccc(S(C)=O)cc1 (stereo not given),inactive,
Cn1sc(Cl)cc1=O,inactive,
COc1cc(OC)nc(NC(=O)NS(=O)(=O)c2ncccc2C(=O)N(C)C)n1,inactive,
Cc1ccccc1N,inactive,
O=C(O)C(F)(F)C(F)(F)C(F)(F)C(F)(F)C(F)(F)C(F)(F)C(F)(F)C(F)(F)C(F)(F)C(F)(F)F,,23.2 µM (active) and 15.5 µM (active)
N#Cc1ccccn1,inactive,
Cc1ccccc1C(=O)Nc1cccc(OC(C)C)c1,inactive,
COS(=O)(=O)c1ccc(C)cc1,inactive,
COc1cccc(C=O)c1,inactive,
Clc1nc(Cl)nc(Cl)n1,inactive,
COC(=O)c1sccc1S(=O)(=O)NC(=O)Nc1nc(C)nc(OC)n1,inactive,
